Giardia FBPA inh: qHTS Assay for Inhibitors of Fructose-1,6-bisphosphate Aldolase from Giardia Lamblia; Potency, µM (top dose mostly 59.6 µM), without a hit: top-dose activity, negative = inhibition, hits mostly inhibitors; 290,000 tested, 0.71% active; A8B2U2; purified Giardia FBPA; note: potency is the fitted concentration of half-maximal effect; % is set by controls: 0 for no effect and ±100 for the full control effect; nearly all actives have a fitted effect of over 55% in size
Target sequence (A8B2U2 whole entry, looked up): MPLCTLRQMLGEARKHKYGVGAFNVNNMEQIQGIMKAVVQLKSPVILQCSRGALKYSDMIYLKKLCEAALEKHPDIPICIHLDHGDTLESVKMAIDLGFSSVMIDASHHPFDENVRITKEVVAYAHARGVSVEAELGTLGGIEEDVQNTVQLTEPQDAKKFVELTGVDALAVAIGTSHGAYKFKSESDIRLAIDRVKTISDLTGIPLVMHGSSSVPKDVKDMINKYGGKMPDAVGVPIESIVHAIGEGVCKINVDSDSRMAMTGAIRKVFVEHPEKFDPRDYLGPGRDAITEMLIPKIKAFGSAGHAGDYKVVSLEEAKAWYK
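Giardia FBPA (40 nM reagent) was preincubated 10 min at RT with compound (up to 57.5 uM final), then substrate plus GAPDH/TPI/NAD/arsenate coupling system with diaphorase/resazurin was added; resorufin fluorescence (525/598 nm) was read after 20 min.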
Shiga toxin inh: A qHTS for Small Molecule Inhibitors of Shiga Toxin | Vero cells, Shiga toxin protein synthesis inhibition reporter | inhibition, % at 38.7 µM | 290,000 tested, 9.2% active | AID 2315, 2010; in the data active = inhibition mostly above about 28%, no sharp cut-off; inactive = mostly below about 43%; note: 0% is about no effect
NS1 function inh: qHTS Assay for Inhibitors of Influenza NS1 Protein Function | 270,000 tested, 0.4% active | Potency, µM (series often up to 46.1 µM), for the others: top-dose activity, positive = more growth; calls by dose curve; note: potency is the fitted concentration of half-maximal effect; actives are rising curves; nearly all actives have a fitted effect of over 50% in size
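A cell-based growth assay was used: compounds that relieve NS1-induced slow growth of budding yeast raise OD600. Assay medium was yeast nitrogen base with ammonium sulphate and -URA supplement, pH 6.0, with 2% galactose.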
Cycloheximide cs: Cycloheximide Counterscreen for Small Molecule Inhibitors of Shiga Toxin; cell reporter, cycloheximide protein synthesis inhibition counterscreen; max response, %; 300,000 tested, 12% active; AID 2314, 2010; in the data active = max response mostly above about 13%, no sharp cut-off; inactive = mostly below about 14%; note: read at 38.3 µM for the half of the compounds with a filed dose; 0% is about no effect
LmPK inhibitor: qHTS Assay for Inhibitors of Leishmania Mexicana Pyruvate Kinase (LmPK) | Q27686 | purified LmPK, Kinase-Glo ATP luminescence, 1 h | Potency, µM (titrated, usually from 57.5 µM), inactives show at the top dose activity change, negative = inhibition, actives largely listed as inhibitors | 290,000 tested, 0.37% active; note: potency is the fitted concentration of half-maximal effect; % is set by controls: 0 for no effect and ±100 for the full control effect
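ATP generated from ADP (0.1 mM) and PEP (0.5 mM) by 0.1 nM LmPK over 1 h at room temperature (pH 7.2 imidazole buffer) was detected by coupled luciferase luminescence. Values were normalized to uninhibited and no-enzyme wells.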
Active calls of the source: *; [ ] = remark or other dose. Compounds with a hit are over-represented: about 14% of the library has one in this group of screens. Unless noted, calls come from the whole dose curve; as a rule, active = well fitted curve in the direction sought with a large enough effect; inconclusive = small, poorly fitted or top-dose-only effect, or another doubt; inactive = no such curve, though single readings can be large; an effect the other way counts as inactive or inconclusive.

For CN(C)S(=O)(=O)c1cccc(C(=O)Nc2n[nH]c(C(F)(F)F)n2)c1 the results were Shiga toxin inh -0.4, NS1 function inh 3.2%, Cycloheximide cs -3.7 and LmPK inhibitor -3.9%.
Screening CC[C@@H](C)[C@@H](CO[C@@H](Cc1ccccc1)C(=O)N[C@@H](CCS(C)(=O)=O)C(=O)OC(C)C)NC[C@@H](N)CS returned Giardia FBPA inh -16.0%, Shiga toxin inh -6.9 and Cycloheximide cs 11.8.
`Cc1ccc([C@@]2(C)CC/C(=N/N=C3\CC[C@](C)(c4ccc(C)c(C)c4)c4cc(C)c(C)cc43)c3cc(C)c(C)cc32)cc1C` gave NS1 function inh -5.6%.
For Cc1c(C(=O)Nc2ccccn2)oc2ccccc12 the results were Giardia FBPA inh -8.2%, Shiga toxin inh 109.1*, NS1 function inh -8.0%, Cycloheximide cs 46.7* and LmPK inhibitor -19.0%.
`CC(C)Oc1ccccc1C1CC(=O)Nc2cc3c(cc21)OCCO3` (stereo unspecified) gave Giardia FBPA inh -24.1%, Shiga toxin inh -5.9, NS1 function inh -3.7%, Cycloheximide cs 2.5 and LmPK inhibitor 4.7%.
Screening CCOC(=O)COn1c(-c2cccc(Cl)c2)nc2ccc([N+](=O)[O-])cc21 returned Giardia FBPA inh -16.3%, Shiga toxin inh 63.5*, NS1 function inh -60.9%, Cycloheximide cs 76.1* and LmPK inhibitor 3.4%.
Screening Cn1nc(/C=C/c2ccccc2)ccc1=O returned Giardia FBPA inh 0.3%, Shiga toxin inh 85.6*, Cycloheximide cs 28.3* and LmPK inhibitor -16.1%.
For CCn1cc(/C=C/C(=O)c2ccc(O)cc2)c(C)n1 the results were Giardia FBPA inh -18.7%, Shiga toxin inh 15.2, NS1 function inh 5.4%, Cycloheximide cs 12.9* and LmPK inhibitor -20.1%.
Screening COc1ccccc1-c1ccc2ncnc(NC3CC3)c2c1 returned Giardia FBPA inh -2.9%.
CN(C)c1cccc(C(=O)NCc2ccccc2)c1 was read as Giardia FBPA inh -3.1%, Shiga toxin inh 59.5, Cycloheximide cs 33.6 and LmPK inhibitor 3.0%.
For CC(C)[C@@H](CC(=O)N[C@@H]1CCCC[C@H]1C(=O)N[C@H](CC(=O)N[C@@H](CCC(=O)O)CC(=O)O)Cc1ccccc1)NC(=O)C[C@H](Cc1c[nH]c2ccccc12)NC(=O)[C@@H]1CCCC[C@H]1N the results were Giardia FBPA inh -25.8%.
For COc1ccccc1OCc1ccc(C(=O)Nc2ccc(Cl)cn2)o1 the results were Giardia FBPA inh 0.0%, Shiga toxin inh 29.7, NS1 function inh 2.4%, Cycloheximide cs 11.7* and LmPK inhibitor 4.7%.
Cn1c(CNC(=O)CNS(=O)(=O)c2ccc(Cl)cc2)cc(=O)n(C)c1=O was read as Giardia FBPA inh -4.3%, Shiga toxin inh 26.9, NS1 function inh 3.1%, Cycloheximide cs 0.7 and LmPK inhibitor -3.9%.
Cc1ccc2nc(NC(=O)C3CCCN(S(=O)(=O)c4cnc[nH]4)C3)sc2c1 (stereo unspecified) was read as Giardia FBPA inh -8.1%, Shiga toxin inh active, NS1 function inh inconclusive, Cycloheximide cs 43.3* and LmPK inhibitor -1.1%.
`Nc1ccc2oc(CCc3ccccc3)nc2c1` gave Giardia FBPA inh inconclusive, Shiga toxin inh 166.5*, NS1 function inh inconclusive, Cycloheximide cs 47.7* and LmPK inhibitor -7.1%.
For COc1cc2c(cc1NC(=S)NC(=O)c1c(OC)cccc1OC)oc1ccccc12 the results were Giardia FBPA inh 0.1%, Shiga toxin inh -5.9, NS1 function inh 10.4%, Cycloheximide cs -1.1 and LmPK inhibitor 1.4%.
`CCOC(=O)Cc1csc(NC(=S)NC(=O)c2ccccc2Br)n1` gave Giardia FBPA inh 6.8%, Shiga toxin inh 13.7, NS1 function inh -20.7%, Cycloheximide cs 20.5* and LmPK inhibitor -16.7%.
`COc1cc(OC)c2c(c1)OC(c1ccccc1)CC2=O` (stereo unspecified) gave Giardia FBPA inh -9.6%.
N/C(CS(=O)(=O)c1ccccc1)=N\OC(=O)c1ccc(F)cc1 was read as Shiga toxin inh 109.4*, NS1 function inh 5.9%, Cycloheximide cs 27.8* and LmPK inhibitor -5.6%.
Screening O=S1(=O)N=C(Nc2ccc(O)cc2)c2ccccc21 returned Giardia FBPA inh 2.9%, Shiga toxin inh 9.5, Cycloheximide cs -0.8 and LmPK inhibitor 1.8%.
Screening COc1ccc(OC)c(Nc2nc(-c3cccs3)cs2)c1 returned Giardia FBPA inh -10.4%, Shiga toxin inh 16.8, NS1 function inh inconclusive, Cycloheximide cs 23.1* and LmPK inhibitor -1.4%.
`COC(=O)C1=C[C@@H](C(=O)OC)C2C3=C(C(=O)[C@@]2(C)NC(=O)c2ccccc2)[C@H](c2ccccc2)[C@@H]2C(=O)N(c4ccccc4)C(=O)[C@@H]2[C@@H]3C1` (stereo partly specified) gave Giardia FBPA inh -3.7%, Shiga toxin inh -9.8 and Cycloheximide cs 0.6.
For O=C(NCc1ccccn1)C(=O)NCC1OCCN1S(=O)(=O)c1ccc([N+](=O)[O-])cc1 (stereo unspecified) the results were Giardia FBPA inh 10.7%, Shiga toxin inh -10.4, NS1 function inh 1.1%, Cycloheximide cs 1.6 and LmPK inhibitor 6.3%.
`CC(=O)c1c(C)[nH]c(C(=O)Nc2cccc(C)c2C)c1C` gave Giardia FBPA inh -10.5%, Shiga toxin inh 16.7, NS1 function inh -15.0%, Cycloheximide cs -1.0 and LmPK inhibitor 11.6%.
`NC(=O)CSc1nc(C2CC2)nc2sc3c(c12)CCCC3` gave Giardia FBPA inh -0.2%, Shiga toxin inh 47.4*, NS1 function inh 5.5%, Cycloheximide cs 19.1* and LmPK inhibitor -9.8%.
CN1CCN(c2ccnc(-c3cccc(NS(C)(=O)=O)c3)n2)CC1 was read as Giardia FBPA inh -5.2%.
For CC(C)(O)C1Cc2cc(/C=C/C(=O)O)c(O)cc2O1 (stereo unspecified) the results were Giardia FBPA inh -27.1%, Shiga toxin inh -5.1, NS1 function inh 1.2%, Cycloheximide cs -3.1 and LmPK inhibitor 28.2µM*.
CC(NCc1cccnc1)c1ccccc1 (stereo unspecified) was read as Giardia FBPA inh 5.9%, Shiga toxin inh -6.1, NS1 function inh 8.4%, Cycloheximide cs -1.1 and LmPK inhibitor -8.1%.
CCN(CC)c1ccc(/C=N/Nc2nc(C)cc(C)n2)cc1 was read as Giardia FBPA inh 0.5%, Shiga toxin inh 35.2, NS1 function inh -2.6%, Cycloheximide cs 19.7 and LmPK inhibitor -0.1%.
CC(=O)Nc1ccc(C(=O)Cn2nnc3ccccc3c2=O)cc1 was read as Giardia FBPA inh 6.8%, Shiga toxin inh 49.6*, NS1 function inh -1.4%, Cycloheximide cs 13.4* and LmPK inhibitor -4.4%.
For Cc1ccc2oc3c(c(=O)c2c1)C(c1cccs1)N(CCCN(C)C)C3=O (stereo unspecified) the results were Giardia FBPA inh -3.6%, Shiga toxin inh 48.5*, NS1 function inh inconclusive, Cycloheximide cs 38.9* and LmPK inhibitor 6.7%.

Screening results deposited in PubChem by National Center for Advancing Translational Sciences (NCATS).
